{
  "source": "PubChem BioAssay (Tox21)",
  "note": "Values without a mark were called inactive. The call rests on the fitted dose curve; in most records, active means well fitted activation curve with a large enough effect in the repeat runs; inconclusive means weak or mixed curves; inactive means flat fitted curve, though single readings scatter. On the % scale 0 is the no-effect control and ±100 the full control effect.",
  "data": [
    {"experiment": "Caspase-3/7 induction in CHO-K1 cells by small molecules, qHTS assay (AID 1346980); further: nearly all actives have a fitted effect of over 15% in size", "details": "CHO-K1 caspase-3/7 induction, Caspase-Glo luminescence, 17 h; series mostly up to 92.4 µM; caspase-3/7 activation: at the top concentration", "description": "National Center for Advancing Translational Sciences [NCATS]\nNIH Chemical Genomics Center [NCGC]\nU.S. Environmental Protection Agency [EPA]\nNational Institutes of Environmental Health Sciences [NIEHS]\nNational Toxicology Program [NTP]\nApoptosis is a process of programmed cell death and plays a central role in the development of multicellular organisms. It is a highly regulated process and induces cell death by activating caspases, which are the members of cysteine aspartic acid-specific protease (caspase) family. Caspases involved in apoptosis are classified by their mechanism of action as initiator caspases (caspase-2, -8, -9 and -10) and executioner caspases (caspase-3, -6, and -7). Inhibition of apoptosis results in number of cancers, autoimmune diseases, inflammatory diseases and viral infection. To identify small molecule compounds that induce apoptosis, a homogeneous, luminescent Caspase-Glo 3/7 assay was used. Wild type CHO-K1 cells were used to screen Tox21 libraries for identifying caspase-3/7 activity inducers.\nCHO-K1 cells were dispensed at 1,500 per well in 5uL of culture medium into white solid bottom 1536-well plates (Corning Life Sciences, Corning, NY) using a Multidrop Combi (Thermo Scientific, Waltham, MA) dispenser. The assay plates were incubated at 37 C and 5% CO2 for 5hr, and then 23nL of compounds dissolved in DMSO and positive control were transferred using a Pintool station (Wako, San Diego, CA). The assay plates were incubated at 37C and 5% CO2 for 17hr. For caspase-3/7 activity read, 4uL of Caspase-Glo 3/7 reagent (Promega Corporation, Madison, WI) was added to each well of the assay plates using Flying Reagent Dispenser (FRD, Aurora Discovery, San Diego, CA) and incubated the assay plates at room temperature for 30min. The luminescence signal was quantified using a ViewLux plate reader (Perkin Elmer, Shelton, CT).", "values": [
      {"smiles": "O=C(CCN1CCN2CCCC2C1)N1c2ccccc2Sc2ccc(Cl)cc21", "note": "(stereo not given)", "caspase-3/7 activation": "0.894% [at 19 µM]"},
      {"smiles": "CC1=CCC(C(C)C)C=C1", "note": "(stereo not given)", "caspase-3/7 activation": "-0.0588%"},
      {"smiles": "C=CC[N+]1([C@H]2C[C@H]3[C@@H]4CC[C@H]5C[C@H](OC(C)=O)[C@@H](N6CCCCC6)C[C@]5(C)[C@H]4CC[C@]3(C)[C@H]2OC(=O)CC)CCCCC1", "caspase-3/7 activation": "-1.05% [at 42.5 µM]"},
      {"smiles": "CC(=O)O[C@@H]1C(=O)O[C@@H]2[C@H]1OC(=O)[C@@H]2OC(C)=O", "caspase-3/7 activation": "-1.24% [at 42.5 µM]"},
      {"smiles": "Cc1cccc(OCCOc2cccc(C)c2)c1", "caspase-3/7 activation": "1.87%"},
      {"smiles": "CCCCCCOC(=O)CCC", "caspase-3/7 activation": "-0.255%"},
      {"smiles": "CCCCOCCOCCOCCOCCO", "caspase-3/7 activation": "4.44%"},
      {"smiles": "Oc1ccc(Sc2ccc(O)cc2)cc1", "caspase-3/7 activation": "-1.55%"},
      {"smiles": "CC(C)(C)C(=O)OCOP(=O)(COCCn1cnc2c(N)ncnc21)OCOC(=O)C(C)(C)C", "caspase-3/7 activation": "1.6% [at 42.5 µM]"},
      {"smiles": "CCCCCCCCCC(=O)OCC", "caspase-3/7 activation": "0.0399%"},
      {"smiles": "SC1CCCC1", "caspase-3/7 activation": "-1.6%"},
      {"smiles": "OCC1CC2CC1C1CCC(CO)C21", "note": "(stereo not given)", "caspase-3/7 activation": "-0.665%"},
      {"smiles": "Oc1ccc(Cc2ccccc2)cc1", "caspase-3/7 activation": "0.0074%"},
      {"smiles": "CCCCCCCCN(C)C", "caspase-3/7 activation": "0.225%"},
      {"smiles": "CC(C)(C)c1cc(CO)cc(C(C)(C)C)c1O", "caspase-3/7 activation": "1.65%"},
      {"smiles": "CC(C)CCCC(C)CCO", "note": "(stereo not given)", "caspase-3/7 activation": "0.181%"},
      {"smiles": "O=c1[nH]cnc2ccccc12", "caspase-3/7 activation": "-1.7%"},
      {"smiles": "CCOc1ccc2[nH]cc(C(=O)NCc3ccccc3)c(=O)c2n1", "caspase-3/7 activation": "-1.45%"},
      {"smiles": "CC(C)NCC(O)c1cc(O)cc(O)c1", "note": "(stereo not given)", "caspase-3/7 activation": "-0.156% [at 42.5 µM]"},
      {"smiles": "CC(=O)c1c(C)c([N+](=O)[O-])c(C(C)(C)C)c([N+](=O)[O-])c1C", "caspase-3/7 activation": "-1.51%"},
      {"smiles": "O=[N+]([O-])c1cc[n+]([O-])cc1", "caspase-3/7 activation": "-1.78%"},
      {"smiles": "CCCCOc1cc(C(=O)OCCN(CC)CC)ccc1N", "caspase-3/7 activation": "0.875% [at 42.5 µM]"},
      {"smiles": "Cn1c(NCCN(CCO)CCCc2ccc([N+](=O)[O-])cc2)cc(=O)n(C)c1=O", "caspase-3/7 activation": "0.115% [at 42.5 µM]"},
      {"smiles": "O=C(Nc1ccccc1)OCC(CN1CCCCC1)OC(=O)Nc1ccccc1", "note": "(stereo not given)", "caspase-3/7 activation": "-1.11% [at 42.5 µM]"},
      {"smiles": "CN(C)CCCOc1nn(Cc2ccccc2)c2ccccc12", "caspase-3/7 activation": "1.62% [at 42.5 µM]"},
      {"smiles": "Cc1ccccc1N=Nc1ccc(N=Nc2c(O)ccc3ccccc23)c(C)c1", "caspase-3/7 activation": "0.287% [at 42.5 µM]"},
      {"smiles": "Cc1ccc(C(=O)C(C)CN2CCCCC2)cc1", "note": "(stereo not given)", "caspase-3/7 activation": "-0.0626% [at 42.5 µM]"},
      {"smiles": "OCCC1CCCCN1", "note": "(stereo not given)", "caspase-3/7 activation": "-2.14%"},
      {"smiles": "Oc1ccc(O)c2c(O)cccc12", "caspase-3/7 activation": "-0.0004%"},
      {"smiles": "N#Cc1c(F)cccc1F", "caspase-3/7 activation": "-0.11%"},
      {"smiles": "CCOC(=O)CC(=O)c1cc(F)c(Cl)nc1Cl", "caspase-3/7 activation": "0.591%"},
      {"smiles": "CC(=O)O[C@H]1C[C@@H]2CC[C@@H]3[C@H](CC[C@@]4(C)[C@H]3C[C@H]([N+]3(C)CCCCC3)[C@@H]4OC(C)=O)[C@@]2(C)C[C@@H]1N1CCCCC1", "caspase-3/7 activation": "1.94% [at 42.5 µM]"},
      {"smiles": "O=C(O)c1cccc(N(Cc2cccnc2)c2ccc(OC(F)F)c(OC(F)F)c2)c1", "caspase-3/7 activation": "0.0318%"},
      {"smiles": "CN(c1nccc(=O)[nH]1)C1CCN(c2nc3ccccc3n2Cc2ccc(F)cc2)CC1", "caspase-3/7 activation": "3.97% [at 42.5 µM]"},
      {"smiles": "O=C(O)Cn1c(C(=O)Nc2nc(-c3ccccc3Cl)cs2)cc2ccccc21", "caspase-3/7 activation": "0.898% [at 42.5 µM]"},
      {"smiles": "Cc1ccc(C)o1", "caspase-3/7 activation": "0.281%"},
      {"smiles": "CCOc1ccc(NC(=O)CC(C)=O)cc1", "caspase-3/7 activation": "-2%"},
      {"smiles": "CCN(CC)CCNC(C(=O)OCCC(C)C)c1ccccc1", "note": "(stereo not given)", "caspase-3/7 activation": "-0.56% [at 42.5 µM]"},
      {"smiles": "CCCCCCCCCO", "caspase-3/7 activation": "-0.771%"},
      {"smiles": "CC(=O)N(O)CCCCCNC(=O)CCC(=O)N(O)CCCCCNC(=O)CCC(=O)N(O)CCCCCN", "caspase-3/7 activation": "-1.29% [at 42.5 µM]"}
    ]}
  ]
}
